# MCL1-BIM inh: inhibitors of human MCL1 binding to BIM-BH3 peptide; inhibition, % at 10.9 µM; 320,000 tested, 0.68% active; Q07820; GST-MCL1 / FITC-Bim-BH3 fluorescence polarization;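 active = inhibition above the mean inhibition of all tested compounds plus 3 SD, set per campaign, cut at about 40% in these data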;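 note: 0% = DMSO wells and 100% = unlabeled Bim-BH3 peptide control; higher means more loss of mP so more displacement of Bim peptide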
# Bcl-xL primary: Bcl-xL (human) inhibition; Q07817; GST-Bcl-xL / FITC-Bim BH3 peptide fluorescence polarization; inhibition, % at 10.9 µM; 320,000 tested, 0.7% active;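 active = inhibition above the mean of all tested compounds plus 3 SD, cutoff set per campaign, cut at about 30% in these data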;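 note: 0% = DMSO wells and 100% = unlabeled Bim-BH3 peptide competitor; inhibitors lower millipolarization by displacing the labeled peptide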
# Target sequence (Q07817 whole entry, looked up): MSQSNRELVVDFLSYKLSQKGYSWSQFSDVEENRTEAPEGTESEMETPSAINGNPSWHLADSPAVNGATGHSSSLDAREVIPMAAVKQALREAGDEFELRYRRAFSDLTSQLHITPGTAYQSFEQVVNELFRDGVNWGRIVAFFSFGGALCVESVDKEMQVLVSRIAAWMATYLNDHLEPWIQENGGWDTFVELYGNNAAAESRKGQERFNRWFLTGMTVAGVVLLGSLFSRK
# LANA-H2A inh: blocks KSHV LANA binding to histone H2A/H2B; inhibition, % (no concentration beside the values); 320,000 tested, 0.6% active; Q9QR71; cell-free LANA-H2A/H2B peptide, fluorescence polarization; in the data active = inhibition mostly above about 10%, no sharp cut-off; inactive = mostly below about 6.7%
# CR mimetic SO: yeast age-related superoxide inhibition as caloric restriction mimetic; S. cerevisiae aged cells, superoxide DHE fluorescence; active compounds read low; superoxide response (% of plate mean), % at 10 µM; 330,000 tested, 0.18% active; AID 2690;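 active = superoxide response under a set limit, about three screen SD below normal, cut at about 65% in these data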;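 note: yeast aged for seven days with compound at 30 °C before DHE staining; 100% = average MFI of all compound-treated wells on the plate with controls excluded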
# GLD-1 TGE inh: GLD-1-TGE RNA interaction inhibition (C. elegans). purified GLD-1 + fluorescein TGE RNA, fluorescence polarization. inhibition, % at 5.96 µM. 320,000 tested, 0.44% active;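 active = percent inhibition above a per-plate cutoff, the plate mean of test compounds plus 3 SD, cut at about 30% in these data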;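 note: 0% = DMSO wells with GLD-1 and probe and 100% = wells lacking GLD-1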
# MEX-5 binding: C. elegans MEX-5 TCR-2 RNA binding activity | MEX-5/FITC-TCR2 RNA binding, fluorescence polarization; active compounds read low | activity score (negative = inhibition of binding), % at 10 µM | 300,000 tested, 0.38% active | AID 1832;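 active = inhibition past about -25% in most replicates, and total fluorescence under double the plate's negative control median, limit read from the data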;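 note: 0% = DMSO and -100% = 5 µM competing unlabeled TCR2 RNA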
# Target sequence (Q9XUB2 whole entry, looked up): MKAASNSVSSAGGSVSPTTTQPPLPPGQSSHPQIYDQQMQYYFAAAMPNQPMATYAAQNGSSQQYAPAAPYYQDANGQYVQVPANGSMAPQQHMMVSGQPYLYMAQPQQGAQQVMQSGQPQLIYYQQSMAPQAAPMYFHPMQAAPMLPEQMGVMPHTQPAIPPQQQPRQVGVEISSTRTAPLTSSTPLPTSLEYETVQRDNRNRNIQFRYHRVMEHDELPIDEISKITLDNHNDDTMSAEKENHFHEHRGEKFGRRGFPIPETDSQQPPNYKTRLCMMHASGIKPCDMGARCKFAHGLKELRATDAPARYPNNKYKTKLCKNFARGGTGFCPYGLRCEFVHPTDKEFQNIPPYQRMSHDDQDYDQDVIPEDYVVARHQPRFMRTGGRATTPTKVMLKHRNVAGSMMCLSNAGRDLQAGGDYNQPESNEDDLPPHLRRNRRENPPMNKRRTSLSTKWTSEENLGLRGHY
# GLD1 RNA confirm: confirmation of C. elegans GLD-1 TGE RNA binding inhibitors; 550 tested, 10% active; GLD-1/FL-TGE RNA fluorescence polarization, biochemical; shares compounds with GLD-1 TGE inh; AID 2459; inhibition, % at 5.96 µM;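 active = average inhibition across triplicates above the hit cutoff set in the primary screen, cut at about 32% in these data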;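 note: 0% = GLD-1 with RNA probe and DMSO and 100% = wells lacking GLD-1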
# * hit, by the source's call; . = not tested or not shown. Rows were chosen to be rich in hits. Some 1.9% of all compounds tested hit in one or more screens of this group.
SMILES,MCL1-BIM inh,Bcl-xL primary,LANA-H2A inh,CR mimetic SO,GLD-1 TGE inh,MEX-5 binding,GLD1 RNA confirm
O=C(O)C1Sc2[nH]c(=O)sc2C2c3cc(Br)ccc3OC(=O)C12 (stereo unspecified),44.5*,38.1*,-0.1,103.4,54.1*,.,-2.4
Nc1c(NCCC2=CCCCC2)c(=O)[nH]c(=O)n1Cc1ccccc1,41.4*,41.7*,0.7,104.2,47.5*,-49.9*,-1.5
CCOc1ccc(S(=O)(=O)Nc2nc3ccc(OC)cc3s2)cc1,0.1,3.0,3.6,102.4,39.3*,-0.4,-1.9
O=C(Cn1cnc2c(NCc3ccccc3)ncnc21)NCCCN1CCCC1=O,.,.,.,105.4,.,.,.
O=C1CS/C(=C\[N+](=O)[O-])N1c1ccccc1,-10.1,0.9,0.0,99.2,35.3*,-44.8*,56.0*
O=C(Cc1ccc2ccccc2c1)NC(Cc1ccccc1)C(=O)O (stereo unspecified),.,.,.,108.2,.,.,.
C=CCN1C=C2C(=O)C(C)(OC(=O)C3CCCC3)C(=O)C=C2C=C1c1ccsc1 (stereo unspecified),38.2,31.2*,5.2,108.3,31.8*,-6.2,2.7
CCNC(=O)N(C)C[C@H]1N[C@@](Cc2ccccc2)(C(=O)OC)[C@H]2C(=O)N(C)C(=O)[C@@H]12,.,.,.,99.6,-1.7,.,.
COc1ccccc1N1C(=O)c2cccc3c(C(=O)O)ccc(c23)C1=O,-3.9,5.0,-1.5,100.9,-0.2,-0.6,.
O=C(N/N=C/c1ccc(F)cc1)c1ccc(OCc2ccccc2)cc1,-5.5,1.4,1.1,104.4,-0.7,0.1,.
Cc1ccc2nc3n(c(=O)c2c1)-c1ccccc1C(=O)NC3Cc1ccc(O)cc1 (stereo unspecified),.,.,0.8,84.2,-0.6,.,.
Cc1ccn2cc(-c3cccc(NC(=O)C(C)C)c3)nc2c1,1.1,3.3,-3.2,100.7,3.6,0.4,.
O=C(NCC1CCCN1S(=O)(=O)c1cccs1)c1cccc(F)c1 (stereo unspecified),3.0,5.4,-0.1,111.3,-0.3,1.9,.
C[C@@H]1CC(=O)[C@H]2CC(CO)=CCC[C@@H]2[C@@]1(C)CC/C(=C/CO)CO,-0.2,4.2,3.9,76.2,80.0*,.,3.0
Cc1ccc(NC2=CC(=O)CC(C)(C)C2)cc1Cl,0.1,3.0,0.1,97.5,4.5,3.8,.
Fc1ccc(-c2nc3c(Cl)cc(C(F)(F)F)cn3c2Cl)cc1,22.1,24.8,2.7,90.5,37.5*,-26.1*,18.0
CC(=O)c1c(C)[nH]c(C(=O)OCC(=O)Nc2cc(Cl)ccc2[N+](=O)[O-])c1C,7.6,1.6,1.8,113.4,34.2*,2.1,6.8
COc1ccc(-n2nnnc2SCC(=O)Nc2ccc(OC)cc2OC)cc1,-4.8,4.3,-2.4,90.5,7.2,1.4,.
CCOC(=O)c1c(N)sc2c1CCCC2,17.1,10.2,-5.7,97.1,-0.2,-1.1,.
CC1=C(C(N)=O)S(=O)(=O)c2ccccc21,20.7,20.1,1.6,86.6,38.1*,-8.9,24.1
COc1cc(NS(=O)(=O)c2ccc(C)cc2)c2ncccc2c1,6.0,2.9,1.6,97.5,-1.7,0.4,.
CCOC(=O)CNc1c(-c2ccc(OC)cc2)nc2ccc(Cl)cn12,17.6,16.0,1.5,106.6,36.6*,-11.2,20.1
Nc1c(Cl)ncnc1N/N=C/c1ccc2ccccc2n1,15.0,17.1,6.7,90.9,32.4*,.,-5.8
CCSc1nc2nc(C)cc(C)n2n1,-0.3,1.8,-3.2,99.7,14.1,-2.5,.
CC(C)CN(C(=O)CN(C)CC(=O)Nc1ccccc1C#N)c1c(N)n(CC(C)C)c(=O)[nH]c1=O,.,.,2.9,90.5,5.8,.,.
SMILES,MCL1-BIM inh,Bcl-xL primary,LANA-H2A inh,CR mimetic SO,GLD-1 TGE inh,MEX-5 binding,GLD1 RNA confirm
COc1cccc(-c2nnc(NC(=O)C(C)C)o2)c1,50.0*,47.5*,3.2,102.8,37.2*,1.2,-0.1
COc1ccc(C(=O)NC(=S)Nc2ccc(CN3CCOCC3)cc2)cc1,5.3,6.1,2.4,97.4,63.5*,-2.8,3.3
O=C(Nc1ccc(N2CCN(C(=O)c3ccc(Cl)cc3)CC2)cc1)c1cccnc1,6.3,8.8,-4.1,114.4,-1.7,2.2,.
Nc1nc(-c2ccc(Cl)cc2)nc(-c2ccc(Cl)cc2)n1,3.5,0.5,-5.6,102.7,-1.6,-3.1,.
O=C(Nc1cccc2ccccc12)c1ccccc1Cl,0.5,0.4,-3.5,121.2,50.7*,-0.2,1.1
Cc1ccc(-c2nc(-c3ccncc3)no2)cc1C,5.3,3.6,-1.4,102.8,37.2*,1.9,-1.8
Cc1ccc2nc3n(c(=O)c2c1)-c1ccc(Cl)cc1C(=O)NC3Cc1ccccc1 (stereo unspecified),2.8,3.6,-5.2,106.8,32.8*,.,0.6
CCc1ccc(NC(=O)C2CCCN(S(=O)(=O)c3cnc[nH]3)C2)cc1 (stereo unspecified),7.1,2.2,2.6,118.3,61.4*,0.9,-1.3
CC1CCCCN1Cc1c(O)ccc2c(=O)c(-c3ccccc3)coc12 (stereo unspecified),41.1*,36.2*,-4.6,118.6,41.9*,1.1,-1.4
COC(=O)CCC(=O)OC1(C)C(=O)C2=CN(Cc3ccc(OC)cc3)C(c3ccc(OC)cc3)=CC2=C(Br)C1=O (stereo unspecified),5.6,11.1,-0.6,90.1,6.2,-7.8,.
CCSc1nc2sc3c(c2c(=O)[nH]1)CC(C)(CC)OC3 (stereo unspecified),6.3,2.7,1.5,106.0,6.0,-0.3,.
Cc1c(C(=O)N2CCC3(CC2)CC(=O)c2ccccc2O3)cccc1[N+](=O)[O-],-0.1,-1.2,-0.2,96.0,43.8*,0.2,-3.7
C=C1/C=C(\C)C(C)(O)CC(O)CC(=O)C(O)C(O)C(C)CC(C)OC(=O)/C(C)=C/CC/C=C/C(OC)C(O)CC(C)C1 (stereo unspecified),.,.,-4.6,80.6,4.8,.,.
COc1ccc2[nH]cc(CCNC(=O)c3ccccc3Cl)c2c1,51.6*,46.9*,-6.2,99.2,32.8*,-2.2,5.1
COc1ccccc1NC(=O)COC(=O)c1ccccc1C(=O)N1CCN(c2ccccc2)CC1,43.7*,42.1*,2.1,91.0,33.1*,-4.8,3.9
C=C(C)CSc1nc2nc(C)cc(C)n2n1,34.5,29.4,0.2,91.0,35.2*,-0.9,-7.0
CC(CCC(C)C(C)(C)C)[C@@H]1CC[C@H]2C3C[C@H](OS(O)(=S)=S)[C@H]4C[C@H](OS(O)(=S)=S)[C@@H](OS(O)(=S)=S)C[C@]4(C)[C@H]3CC[C@]12C (stereo partly specified) (tested in a mixture with another compound),.,.,4.6,113.7,84.9*,.,71.6*
